Activity calls are given as the source filed them. The calls were made as follows: active = hit-call score of the fitted dose curve at least 0.9, where 1 is the maximum; inactive = score below 0.9.
experiment: ATG_Sox_CIS: Attagene CIS-FACTORIAL HepG2 Assay for human SRY-box transcription factor (SOX) (AID 2282960); conditions: HepG2 Attagene cis-factorial SOX reporter, mRNA; actives raise or lower the signal
Experimental: ATG_CIS is a cell-based, multiplexed-readout assay that uses HepG2, a human liver cell line, with measurements taken at 24 hours after chemical dosing in a 24-well plate.ATG_Sox_CIS is one of 52 assay component(s) measured or calculated from the ATG_CIS assay. It is designed to make measurements of mRNA induction, a form of inducible reporter, as detected with fluorescence intensity signals by Reverse transcription polymerase chain reaction (RT-PCR) and Capillary electrophoresis technology.Data from the assay component ATG_Sox_CIS was analyzed into 1 assay endpoint. This assay endpoint, ATG_Sox_CIS, was analyzed with bidirectional fitting relative to DMSO as the negative control and baseline of activity. Using a type of inducible reporter, measures of mRNA for gain or loss-of-signal activity can be used to understand the reporter gene at the transcription factor-level as they relate to the gene SOX1. Furthermore, this assay endpoint can be referred to as a primary readout, because this assay has produced multiple assay endpoints where this one serves a reporter gene function. To generalize the intended target to other relatable targets, this assay endpoint is annotated to the dna binding intended target family, where the subfamily is HMG box protein.
Human liver HepG2 cells are transiently transfected with multiple reporter transcription units (MRTUs) in 6-well plates using FuGene 6 reagent (Roche; 3 ml FuGene/1 mg DNA). The MRTU constructs are regulated by a cis-regulating element (promoter). […] A major difference between the CIS and TRANS system is that in CIS activities of endogenous TFs are measured, whereas the TRANS assay evaluates changes in activities of exogenous, chimeric NR-Gal4 proteins. […] At the end of 24 hour incubation, total RNA was isolated using TriZol reagent (Invitrogen). The isolated RNA is then reverse-transcribed using oligo(dT) primer and Mo-MLV reverse transcriptase (Invitrogen) with DNAse I (Ambion) treatment for 30 min. The one-tenth of the produced cDNA was amplified by PCR using Taq DNA polymerase (Invitrogen) and two reporter sequence-specific primers. The PCR products were fluorescently labeled by primer extension with 6-arboxyfluorescein (6-FAM) 5'-labeled reporter sequence-specific primer (2 min at 95 C, 20 s at 68 C and 10 min at 72 C) and these products were digested with 5U of HpaI (New England Biolabs) for 2h at 37 C. The fragments were purified using Qiaquick PCR columns (Qiagen), analyzed on an ABI 3130xL genetic analyzer (Applied Biosystems) with peak positions identified by using a set of X-rhodamine (ROX)-labeled MapMarker1000 molecular weight standards (BioVentures). The raw capillary electrophoresis data was processed using Attagraph software (Attagene).

Row | Compound | outcome | AC50
1 | O=C(O)/C=C/C(=O)O | inactive | –
2 | CC(=O)Nc1c(I)c(NC(C)=O)c(I)c(C(=O)O)c1I | inactive | –
3 | CCCc1c(OCCCCc2nn[nH]n2)ccc(C(C)=O)c1O | inactive | –
4 | CN(C)CCCN1c2ccccc2CCc2ccc(Cl)cc21 | – | 11.1 µM (active)
5 | CCCC(=O)OC | inactive | –
6 | Cc1ccccc1S(N)(=O)=O | inactive | –
7 | Brc1ccc(Oc2ccc(Br)cc2)cc1 | inactive | –
8 | CNC(=C[N+](=O)[O-])NCCSCc1csc(CN(C)C)n1 | inactive | –
9 | c1ccc(CNc2ncnc3nc[nH]c23)cc1 | inactive | –
10 | CC[N+](CC)(CC(=O)Nc1c(C)cccc1C)Cc1ccccc1 (tested in a mixture with another compound) | inactive | –
11 | CNC[C@H](O)[C@@H](O)[C@H](O)[C@H](O)CO | inactive | –
12 | CCCCNC(N)=O | inactive | –
13 | O=C1NC(=O)C2CC=CCC12 (stereo not given) | inactive | –
14 | CC[N+](CC)(CC(=O)Nc1c(C)cccc1C)Cc1ccccc1 | inactive | –
15 | CCC(C)=NO | inactive | –
16 | CCCCCCCCCC/C=C/C1CC(=O)OC1=O (stereo not given) | inactive | –
17 | CCCCCC1CCCC(=O)O1 (stereo not given) | inactive | –
18 | Clc1ccccn1 | inactive | –
19 | O=C(O)/C=C\C(=O)O | inactive | –
20 | N#CCN(CC#N)CCN(CC#N)CC#N | inactive | –

Row | Compound | outcome | AC50
21 | CCC(C)C1N=C(C)C(C)S1 (stereo not given) | inactive | –
22 | CN(C)N=Nc1ccccc1 | inactive | –
23 | COc1cccc(OC)c1C(=O)O | inactive | –
24 | Nc1nnc(-c2ccc([N+](=O)[O-])o2)o1 | inactive | –
25 | CCCCCCCCCCC1CO1 (stereo not given) | inactive | –
26 | Cc1cc(O)cc(C)c1Cl | inactive | –
27 | CCCCC(CC)COC(=O)CS (stereo not given) | inactive | –
28 | Clc1ccc(Sc2cc(Cl)c(Cl)cc2Cl)cc1 | inactive | –
29 | CC(=O)c1nccs1 | inactive | –
30 | CCC(=O)OCc1ccc(OC)cc1 | inactive | –
31 | CCCCCCC1CCC(=O)O1 (stereo not given) | inactive | –
32 | CC=CC(=O)O | inactive | –
33 | OCCc1ccccn1 | inactive | –
34 | O=C(O)Cc1c[nH]c2ccccc12 | inactive | –
35 | CCCCCCC(O)CCCCCCCCCCC(=O)OC (stereo not given) | inactive | –
36 | NCc1ccccc1 | inactive | –
37 | C=C(C)C(=O)OCCCCCC | inactive | –
38 | CCCCCC[C@@H](O)C/C=C\CCCCCCCC(=O)O | inactive | –
39 | Oc1ccc(Oc2ccccc2)cc1 | inactive | –
40 | COc1ccc2ccccc2c1 | inactive | –

From PubChem BioAssay (EPA / NIEHS)
